Test results from PubChem BioAssay AID1159580 (chemical genetic matrix, 2015).
“And” between values parts separate entries of the source, which are not always exact repeats. Equal entries are not always repeated. The whole screen tested about 5,500 compounds, of which about 2,000 (36%) were called active. About 18% were inconclusive and are not listed. No stated cut-off is given here; in the data, active means normalized growth mostly below about 0.91 (no sharp cut-off); inconclusive means no clear call, values can overlap the other calls; inactive means mostly above about 0.92. This is one part of the list. The source holds several records for some structures; these can differ, active in one and inactive in another.

Experiment: chemical genetic growth profiling, strain panel (AID 1159580);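 further: tested at 20 µM; growth read once vehicle control cultures reached saturation at 30 °C; 1 = growth at the plate median or of vehicle wells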
Settings: growth OD

Measured: normalized growth

NCC(O)c1ccc(O)cc1 (stereo not given)
inactive: S. cerevisiae deletion strains, locus YKL009W, strain mrt4, stronger effect = lower value 1.01 | S. cerevisiae deletion strains, locus YKL068W, stronger effect = lower value 0.984 | S. cerevisiae deletion strains, locus YKL085W, strain MDH1 (second series), stronger effect = lower value 0.989 | S. cerevisiae deletion strains, locus YKL085W, strain MDH1, stronger effect = lower value 0.989 | S. cerevisiae deletion strains, locus YKL160W, strain elf1, stronger effect = lower value 0.998 | S. cerevisiae deletion strains, locus YKL190W, strain CNB1, stronger effect = lower value 1 | S. cerevisiae deletion strains, locus YKR001C, strain vps1, stronger effect = lower value 0.967 | S. cerevisiae deletion strains, locus YKR026C, strain gcn3, stronger effect = lower value 0.998 | S. cerevisiae deletion strains, locus YKR091W, strain srl3, stronger effect = lower value 0.999 | S. cerevisiae deletion strains, locus YLL001W, strain dnm1, stronger effect = lower value 1 | S. cerevisiae deletion strains, locus YLL026W, stronger effect = lower value 0.99 | S. cerevisiae deletion strains, locus YLL041C, strain sdh2, stronger effect = lower value 1.01 | S. cerevisiae deletion strains, locus YLR027C, strain aat2, stronger effect = lower value 0.993 | S. cerevisiae deletion strains, locus YLR039C, strain RIC1, stronger effect = lower value 1.02 | S. cerevisiae deletion strains, locus YLR058C, strain SHM2, stronger effect = lower value 0.995 | S. cerevisiae deletion strains, locus YLR102C, strain apc9, stronger effect = lower value 0.972 | S. cerevisiae deletion strains, locus YLR113W, strain HOG1, stronger effect = lower value 1.02 | S. cerevisiae deletion strains, locus YLR221C, strain rsa3, stronger effect = lower value 1 | S. cerevisiae deletion strains, locus YLR258W, strain gsy2, stronger effect = lower value 1.01 | S. cerevisiae deletion strains, locus YLR262C, strain YPT6 (second series), stronger effect = lower value 0.983 | S. cerevisiae deletion strains, locus YLR262C, strain YPT6, stronger effect = lower value 1.06 | S. cerevisiae deletion strains, locus YLR268W, strain sec22, stronger effect = lower value 0.922 | S. cerevisiae deletion strains, locus YLR320W, strain mms22, stronger effect = lower value 1.04 | S. cerevisiae deletion strains, locus YLR330W, strain CHS5, stronger effect = lower value 0.996 | S. cerevisiae deletion strains, locus YLR342W, strain FKS1 (second series), stronger effect = lower value 1.03 | S. cerevisiae deletion strains, locus YLR342W, strain FKS1, stronger effect = lower value 0.981 | S. cerevisiae deletion strains, locus YLR357W, strain rsc2, stronger effect = lower value 0.973 | S. cerevisiae deletion strains, locus YLR370C, strain arc18, stronger effect = lower value 1.01 | S. cerevisiae deletion strains, locus YLR371W, strain rom2, stronger effect = lower value 0.981 | S. cerevisiae deletion strains, locus YLR384C, strain iki3, stronger effect = lower value 1 | S. cerevisiae deletion strains, locus YLR418C, strain cdc73, stronger effect = lower value 0.967 | S. cerevisiae deletion strains, locus YML016C, strain PPZ1, stronger effect = lower value 0.998 | S. cerevisiae deletion strains, locus YML032C, strain rad52, stronger effect = lower value 0.962 | S. cerevisiae deletion strains, locus YML120C, strain ndi1, stronger effect = lower value 1.01 | S. cerevisiae deletion strains, locus YML124C, strain tub3, stronger effect = lower value 0.99 | S. cerevisiae deletion strains, locus YMR058W, strain fet3, stronger effect = lower value 1.02 | S. cerevisiae deletion strains, locus YMR078C, strain ctf18, stronger effect = lower value 0.968 | S. cerevisiae deletion strains, locus YMR125W, strain sto1, stronger effect = lower value 0.993 | S. cerevisiae deletion strains, locus YMR129W, stronger effect = lower value 1.01 | S. cerevisiae deletion strains, locus YMR205C, strain PFK2, stronger effect = lower value 0.994 | S. cerevisiae deletion strains, locus YMR223W, strain ubp8, stronger effect = lower value 0.997 | S. cerevisiae deletion strains, locus YMR231W, strain pep5, stronger effect = lower value 0.995 | S. cerevisiae deletion strains, locus YMR307W, strain GAS1, stronger effect = lower value 0.985 | S. cerevisiae deletion strains, locus YNL067W, strain RPL9B, stronger effect = lower value 0.991 | S. cerevisiae deletion strains, locus YNL071W, strain lat1, stronger effect = lower value 1.01 | S. cerevisiae deletion strains, locus YNL128W, strain TEP1, stronger effect = lower value 0.993 | S. cerevisiae deletion strains, locus YNL153C, strain GIM3, stronger effect = lower value 0.991 and 1.02 | S. cerevisiae deletion strains, locus YNL175C, strain NOP13, stronger effect = lower value 1.01 | S. cerevisiae deletion strains, locus YNL183C, strain NPR1, stronger effect = lower value 0.918 | S. cerevisiae deletion strains, locus YNL197C, strain WHI3, stronger effect = lower value 1.04 | S. cerevisiae deletion strains, locus YNL209W, strain ssb2, stronger effect = lower value 1.02 | S. cerevisiae deletion strains, locus YNL224C, strain SQS1, stronger effect = lower value 1.01 | S. cerevisiae deletion strains, locus YNL233W, strain BNI4, stronger effect = lower value 0.977 | S. cerevisiae deletion strains, locus YNL248C, strain rpa49, stronger effect = lower value 1.02 | S. cerevisiae deletion strains, locus YNL250W, strain rad50, stronger effect = lower value 0.976 | S. cerevisiae deletion strains, locus YNL271C, strain bni1, stronger effect = lower value 0.967 | S. cerevisiae deletion strains, locus YNL298W, strain CLA4, stronger effect = lower value 0.966 | S. cerevisiae deletion strains, locus YNL307C, strain MCK1, stronger effect = lower value 0.985 | S. cerevisiae deletion strains, locus YNL322C, strain KRE1 (second series), stronger effect = lower value 1 | S. cerevisiae deletion strains, locus YNL322C, strain KRE1, stronger effect = lower value 0.999 and 1.02 | S. cerevisiae deletion strains, locus YNR049C, strain mso1, stronger effect = lower value 1 | S. cerevisiae deletion strains, locus YNR052C, strain pop2, stronger effect = lower value 0.982 | S. cerevisiae deletion strains, locus YOL006C, strain TOP1, stronger effect = lower value 0.943 | S. cerevisiae deletion strains, locus YOL147C, strain pex11, stronger effect = lower value 0.976 | S. cerevisiae deletion strains, locus YOR001W, strain rrp6, stronger effect = lower value 0.989 | S. cerevisiae deletion strains, locus YOR061W, strain CKA2, stronger effect = lower value 0.991 | S. cerevisiae deletion strains, locus YOR069W, strain VPS5, stronger effect = lower value 0.995 | S. cerevisiae deletion strains, locus YOR070C, strain gyp1, stronger effect = lower value 1 | S. cerevisiae deletion strains, locus YOR080W, strain dia2, stronger effect = lower value 0.985 | S. cerevisiae deletion strains, locus YOR083W, strain WHI5 (second series), stronger effect = lower value 1.01 | S. cerevisiae deletion strains, locus YOR083W, strain WHI5, stronger effect = lower value 0.977 | S. cerevisiae deletion strains, locus YOR106W, strain vam3, stronger effect = lower value 1.02 | S. cerevisiae deletion strains, locus YOR136W, strain idh2, stronger effect = lower value 0.982 | S. cerevisiae deletion strains, locus YOR144C, strain elg1, stronger effect = lower value 0.976 | S. cerevisiae deletion strains, locus YOR184W, strain ser1, stronger effect = lower value 0.971 | S. cerevisiae deletion strains, locus YOR231W, strain MKK1, stronger effect = lower value 1.01 | S. cerevisiae deletion strains, locus YOR265W, strain rbl2, stronger effect = lower value 1 | S. cerevisiae deletion strains, locus YOR270C, strain vph1, stronger effect = lower value 1.06 | S. cerevisiae deletion strains, locus YOR290C, strain snf2, stronger effect = lower value 1 | S. cerevisiae deletion strains, locus YOR316C, strain cot1, stronger effect = lower value 0.974 | S. cerevisiae deletion strains, locus YPL051W, strain arl3, stronger effect = lower value 0.995 | S. cerevisiae deletion strains, locus YPL055C, strain LGE1, stronger effect = lower value 1.02 and 1.01 | S. cerevisiae deletion strains, locus YPL078C, strain atp4, stronger effect = lower value 1.01 | S. cerevisiae deletion strains, locus YPL106C, strain sse1, stronger effect = lower value 0.971 | S. cerevisiae deletion strains, locus YPL240C, strain hsp82, stronger effect = lower value 1 | S. cerevisiae deletion strains, locus YPL241C, strain CIN2, stronger effect = lower value 1 and 1.01 | S. cerevisiae deletion strains, locus YPL256C, strain CLN2, stronger effect = lower value 0.97 | S. cerevisiae deletion strains, locus YPR119W, strain clb2, stronger effect = lower value 0.968 | S. cerevisiae deletion strains, locus YPR141C, strain kar3, stronger effect = lower value 0.976 | S. cerevisiae deletion strains, locus YPR163C, strain tif3, stronger effect = lower value 0.971 | S. cerevisiae deletion strains, locus YPR167C, strain met16, stronger effect = lower value 0.974 | S. cerevisiae deletion strains, strain wtn01, stronger effect = lower value 0.969 | S. cerevisiae strains, strain wild type, stronger effect = lower value 1
0.727 (active) and 1 (inactive): S. cerevisiae deletion strains, locus YMR263W, strain SAP30, stronger effect = lower value
active: S. cerevisiae deletion strains, locus YOL012C, strain htz1 2.07 [resistant]
